# Test results: PubChem BioAssay
# A number with no mark means an inactive call. For some of these results: Entries with a potency or affinity are not part of this list. Activity calls are given as the source filed them. Unless noted, the rule behind the calls is not given here.
# What was measured:
# [1] = antimalarial activity against Dd2 strain (AID 2302;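 active = growth inhibition above 50% at the single 2 µM test dose, taken to imply half-maximal potency below 2 µM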;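 note: 0% = DMSO untreated growth and 100% = chloroquine plus artemisinin killed control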); conditions: P. falciparum Dd2 in RBCs, LDH growth readout, 72 h; at 2 µM; active compounds read high
# [2] = HepG2 cytotoxicity, primary screen, cytotoxicity control for P. falciparum antimalarial project, cell-based, ATP luminescence (AID 2303;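 active = inhibition above 50%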;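 note: 0% = DMSO wells and 100% = digitonin-killed cells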); conditions: HepG2 viability, 24-48 h, at 10 µM, active compounds read high
# [3] = biological target: L-lactate dehydrogenase (Plasmodium falciparum (isolate CDC / Honduras)) (UniProt Q27743); assay: PfLDH activity inhibition – cell lysate, 3D7 strain, counter-screen for P. falciparum growth inhibition project (AID 2304);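 note: 0% = vehicle and 100% = reference inhibitor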; conditions: P. falciparum 3D7 crude extract, LDH APAD/NBT absorbance; at 2 µM; active compounds read high
# Sequence of L-lactate dehydrogenase (Plasmodium falciparum (isolate CDC / Honduras)) (Q27743 whole entry, looked up): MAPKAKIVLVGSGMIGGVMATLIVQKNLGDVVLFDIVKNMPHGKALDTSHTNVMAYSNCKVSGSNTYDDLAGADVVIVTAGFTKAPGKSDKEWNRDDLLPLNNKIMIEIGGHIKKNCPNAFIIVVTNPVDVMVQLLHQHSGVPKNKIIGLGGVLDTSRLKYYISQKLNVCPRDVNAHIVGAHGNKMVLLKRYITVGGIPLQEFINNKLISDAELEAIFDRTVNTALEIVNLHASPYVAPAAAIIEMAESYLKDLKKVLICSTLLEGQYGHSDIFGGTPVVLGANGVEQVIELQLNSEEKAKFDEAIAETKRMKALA
# [4] = inhibition of 3D7 malaria parasite growth – strain 3D7 (AID 2306);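 note: 0% = DMSO wells and 100% = chloroquine plus artemisinin control wells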; conditions: P. falciparum 3D7 erythrocytic growth, LDH absorbance, 72 h; at 2 µM; active compounds read high
# [5] = biological target: Calcium-dependent protein kinase 1 (Plasmodium falciparum (isolate 3D7)) (UniProt P62344); assay: PfCDPK1 kinase inhibitors, biochemical, TCAMS library (AID 1159585; cut-off not given, nearly all actives have IC50 up to about 0.98 µM;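 note: inhibitors leave more ATP so luminescence rises with inhibition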); conditions: recombinant PfCDPK1, Kinase-Glo ATP depletion luminescence
# Sequence of Calcium-dependent protein kinase 1 (Plasmodium falciparum (isolate 3D7)) (P62344 whole entry, looked up): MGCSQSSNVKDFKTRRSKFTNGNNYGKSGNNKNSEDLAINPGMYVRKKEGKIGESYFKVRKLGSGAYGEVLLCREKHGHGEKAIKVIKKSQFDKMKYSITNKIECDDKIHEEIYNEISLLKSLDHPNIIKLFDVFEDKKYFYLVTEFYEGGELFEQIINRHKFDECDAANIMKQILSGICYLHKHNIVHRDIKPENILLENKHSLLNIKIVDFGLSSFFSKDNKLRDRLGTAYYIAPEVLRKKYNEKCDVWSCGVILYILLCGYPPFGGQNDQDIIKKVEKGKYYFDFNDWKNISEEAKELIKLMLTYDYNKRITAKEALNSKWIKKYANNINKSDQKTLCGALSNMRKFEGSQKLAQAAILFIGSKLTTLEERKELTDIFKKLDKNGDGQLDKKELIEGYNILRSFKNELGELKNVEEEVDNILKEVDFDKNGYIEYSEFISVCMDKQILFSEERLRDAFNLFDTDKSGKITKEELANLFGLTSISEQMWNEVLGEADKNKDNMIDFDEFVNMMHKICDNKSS
# [6] = biological target: Plasmodium falciparum protein kinase 6 (PK6, PF3D7_1337100) (UniProt Q8IDW1); assay: PfPK6 kinase inhibitors, biochemical, TCAMS library (AID 1159586); conditions: recombinant PfPK6, Kinase-Glo ATP depletion luminescence
# Sequence of Plasmodium falciparum protein kinase 6 (PK6, PF3D7_1337100) (Q8IDW1 1-305): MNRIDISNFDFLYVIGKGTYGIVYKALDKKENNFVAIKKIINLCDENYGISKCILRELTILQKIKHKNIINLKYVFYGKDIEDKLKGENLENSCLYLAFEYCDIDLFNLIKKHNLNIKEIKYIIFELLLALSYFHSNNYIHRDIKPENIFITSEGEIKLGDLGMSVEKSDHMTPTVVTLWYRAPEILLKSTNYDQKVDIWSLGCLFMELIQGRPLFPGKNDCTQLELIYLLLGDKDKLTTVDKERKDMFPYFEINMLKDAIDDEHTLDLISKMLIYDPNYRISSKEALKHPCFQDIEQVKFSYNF
# [7] = biological target: Protein kinase 7 (PK7), Plasmodium falciparum 3D7 (PF3D7_0213400) (UniProt Q7YTF7); assay: inhibition of Plasmodium PK7 catalytic activity – biochemical, TCAMS antimalarial set, Kinase-Glo luminescence (AID 1159587); conditions: recombinant PfPK7, Kinase-Glo ATP depletion luminescence
# Sequence of Protein kinase 7 (PK7), Plasmodium falciparum 3D7 (PF3D7_0213400) (Q7YTF7 1-343): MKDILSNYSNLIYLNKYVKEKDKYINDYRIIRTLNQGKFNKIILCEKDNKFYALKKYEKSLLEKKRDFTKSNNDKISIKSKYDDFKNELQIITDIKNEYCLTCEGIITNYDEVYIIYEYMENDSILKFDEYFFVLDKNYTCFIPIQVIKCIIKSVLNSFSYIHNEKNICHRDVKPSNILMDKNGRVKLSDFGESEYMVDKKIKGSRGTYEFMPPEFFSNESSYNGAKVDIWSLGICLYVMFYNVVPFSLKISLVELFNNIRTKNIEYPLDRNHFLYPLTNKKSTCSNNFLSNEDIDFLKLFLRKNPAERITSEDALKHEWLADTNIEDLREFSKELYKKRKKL
# [8] = biological target: Calcium-dependent protein kinase 4 (Plasmodium falciparum (isolate 3D7)) (UniProt Q8IBS5); assay: PfCDPK4 kinase inhibitors, biochemical, TCAMS library (AID 1159588; cut-off not given, nearly all actives have IC50 up to about 0.91 µM); conditions: recombinant PfCDPK4, Kinase-Glo ATP depletion luminescence
# Sequence of Calcium-dependent protein kinase 4 (Plasmodium falciparum (isolate 3D7)) (Q8IBS5 whole entry, looked up): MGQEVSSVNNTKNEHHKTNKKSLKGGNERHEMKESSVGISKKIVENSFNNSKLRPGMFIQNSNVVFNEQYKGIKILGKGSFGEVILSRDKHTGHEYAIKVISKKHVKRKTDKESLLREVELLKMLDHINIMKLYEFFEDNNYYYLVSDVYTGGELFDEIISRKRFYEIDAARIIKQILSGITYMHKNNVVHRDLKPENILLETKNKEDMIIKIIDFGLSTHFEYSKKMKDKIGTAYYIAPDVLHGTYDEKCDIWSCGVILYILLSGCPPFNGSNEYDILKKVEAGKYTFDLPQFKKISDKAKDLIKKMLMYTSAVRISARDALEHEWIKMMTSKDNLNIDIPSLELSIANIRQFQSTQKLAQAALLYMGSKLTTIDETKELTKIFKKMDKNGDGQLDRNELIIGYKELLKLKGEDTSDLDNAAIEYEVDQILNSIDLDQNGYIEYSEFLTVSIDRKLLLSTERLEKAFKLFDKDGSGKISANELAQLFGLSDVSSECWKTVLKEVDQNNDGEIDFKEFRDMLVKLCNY
SMILES,growth inhibition [1],inhibition [2] [%],inhibition [3] [%],growth inhibition [4],outcome [5],outcome [6],outcome [7],outcome [8]
O=C(C=Cc1ccc(Cl)c(Cl)c1)NCCCCCN1CCCC(CCCNS(=O)(=O)c2ccc(Br)cc2)C1 (stereo not drawn),5%,43,-2,88% (active),inactive,inactive,inactive,inactive
COC(=O)c1cccc(CNCc2ccc(-c3cccc(-c4nc5c(C)cccc5[nH]4)c3)cc2)c1,84% (active),-7,7,102% (active),inactive,inactive,inactive,inactive
CC1(C)CCCC(=Cc2ccc(Br)cc2)C1(O)Cn1ccnc1 (stereo not drawn),69% (active),7,0,99% (active),inactive,inactive,inactive,inactive
Cc1ccc(N2C(=O)C3C(C2=O)[C@]2(c4ccccc4)C(=O)[C@@]3(c3ccccc3)C(c3ccccc3)=C2c2ccccc2)c(C)c1 (stereo partly drawn),96% (active),3,6,96% (active),inactive,inactive,inactive,inactive
Cc1cc(NC(=O)NCCN2CCC(NC(=O)c3ccc(Cl)cc3)CC2)c2ccccc2n1,54% (active),-4,-2,90% (active),inactive,inactive,inactive,inactive
CCCCCCCN1CC[C@@H](CCCc2ccnc3ccc(OCCCCN=C(N)NO)cc23)[C@@H](CC)C1,39%,27,2,90% (active),inactive,inactive,inactive,inactive
Cc1cccc2[nH]c(-c3cccc(-c4cccc(CN5CCN(c6ccc(C#N)cn6)CC5)c4)c3)nc12,34%,11,-5,94% (active),inactive,inactive,inactive,inactive
O=C(/C=C/c1ccccc1Cl)NC1CCC(CN2CCC(c3c[nH]c4ccncc34)CC2)CC1 (stereo not drawn),100% (active),19,-2,100% (active),inactive,inactive,inactive,inactive
CC(=O)OCCN1C(=O)c2ccc3c4c(ccc(c24)C1=O)C(=O)N(CCOC(C)=O)C3=O,1%,2,3,94% (active),inactive,inactive,inactive,inactive
Cc1cccc(NC(=O)c2ccc(C(=O)NC3CCN(CC4CCCCC4)C3)cc2)c1 (stereo not drawn),3%,17,-3,88% (active),inactive,inactive,inactive,inactive
Cc1cccc(-c2nc(Nc3ccncc3)c3ccc([N+](=O)[O-])cc3n2)n1,13%,-9,-1,87% (active),inactive,inactive,inactive,inactive
NC(N)=NC(=O)Nc1cc(F)c(Cl)c(Br)c1,50% (active),-3,1,101% (active),inactive,inactive,inactive,inactive
Cc1cc(N)c2cc(NC(=O)c3cccc4ccccc34)ccc2n1,13%,18,4,98% (active),inactive,inactive,inactive,inactive
CC(C)CCn1c(Sc2ccc(C#N)c([N+](=O)[O-])c2)nnc1-c1cccc(Cl)c1,82% (active),33,0,96% (active),inactive,inactive,inactive,inactive
Cc1cc(=O)c2cc(Oc3cccc(OC(F)(F)F)c3)ccc2[nH]1,80% (active),9,2,90% (active),inactive,inactive,inactive,inactive
CCCNC(=O)CN1CN(c2ccccc2)C2(CCN(C(=O)c3ccc(C(C)(C)C)cc3)CC2)C1=O,98% (active),0,0,99% (active),inactive,inactive,inactive,inactive
CCCNC(=O)Nc1ccc(N(C)c2ccnc(NC3CC3)n2)cc1,88% (active),28,-2,100% (active),inactive,inactive,inactive,inactive
CNC(=O)c1cnc(Nc2ccc(N3CCN(C)CC3)c(C)c2)nc1NC,38%,19,-1,97% (active),inactive,inactive,inactive,inactive
CCc1cn2c3c(cc(C(=O)N[C@@H](Cc4ccccc4)[C@H](O)CNC4CC4)cc13)N(CC)S(=O)(=O)CC2,99% (active),13,-3,98% (active),inactive,inactive,inactive,inactive
N#Cc1nc2ccc(OCCN(Cc3ccccc3C(F)(F)F)c3ccc(C#N)c(C(F)(F)F)c3)cc2s1,47%,23,6,93% (active),inactive,inactive,inactive,inactive
OC(CNCc1ccccc1Oc1ccccc1)c1cc(Br)cs1 (stereo not drawn),79% (active),-13,-4,94% (active),inactive,inactive,inactive,inactive

SMILES,growth inhibition [1],inhibition [2] [%],inhibition [3] [%],growth inhibition [4],outcome [5],outcome [6],outcome [7],outcome [8]
C[C@@H]1CN(c2cnn(Cc3ccc(NC(=O)Nc4ccc(F)cc4[N+](=O)[O-])cc3)c(=O)c2Cl)C[C@H](C)N1,10%,4,-2,89% (active),inactive,inactive,inactive,inactive
CCNc1cc(C(=O)N[C@@H](Cc2ccccc2)[C@H](O)CNC2CCCCC2)cc(N2CCCCS2(=O)=O)c1,98% (active),11,-4,99% (active),inactive,inactive,inactive,inactive
CCCN1CCN(c2cc(S(=O)(=O)Nc3ccc(C(=O)NCc4cccc(C(F)(F)F)c4)cc3)ccc2OC)CC1,8%,27,-3,92% (active),inactive,inactive,inactive,inactive
O=C(/C=C/c1ccc(Cl)c(Cl)c1)NCCCCCN1CCCN(C(=S)Nc2ccc(Cl)cc2)CC1,10%,7,-3,86% (active),inactive,inactive,inactive,inactive
CCCCCN1CCCC(NS(=O)(=O)c2ccc(C(=O)Nc3ccc(C(F)(F)F)cc3)cc2)C1 (stereo not drawn),20%,41,4,98% (active),inactive,inactive,inactive,inactive
CC(C)c1sc(N2CCN(C)CC2)nc1C(=O)NCCc1ccc(Br)cc1,60% (active),-1,-1,89% (active),inactive,inactive,inactive,inactive
Cn1c(NC2=NC3(c4ccccn4)N=C(Nc4nc5ccccc5n4C)NC3(c3ccccn3)N2)nc2ccccc21 (stereo not drawn),44%,12,0,99% (active),inactive,inactive,inactive,inactive
Cc1cc2c(cc1C(F)(F)F)N(C(=O)Nc1cc(C(=O)NCCN(C)C)cc(C(F)(F)F)c1)CC2,50% (active),19,-7,100% (active),inactive,inactive,inactive,inactive
CCCC(C)NC(=O)/C=C/c1ccccc1-c1cccc(OC)c1 (stereo not drawn),59% (active),0,3,87% (active),inactive,inactive,inactive,inactive
COc1cc(Cc2cnc(NCCN3CCNCC3)nc2N)ccc1OCc1ccc(C(F)(F)F)cc1,4%,12,4,98% (active),inactive,inactive,inactive,inactive
CC(=O)Nc1ncc(C(=O)Nc2cccc(-c3ccc(-c4nc5ccc(F)cc5[nH]4)cc3)c2)s1,78% (active),18,4,94% (active),inactive,inactive,inactive,inactive
O=C(Nc1ccc(-c2cccc(-c3nc4ccc(F)cc4[nH]3)c2)cc1)Nc1ccsc1,51% (active),34,5,101% (active),inactive,inactive,inactive,inactive
Oc1c(C(Nc2ccccn2)c2ccco2)cc(Cl)c2cccnc12 (stereo not drawn),65% (active),41,1,87% (active),inactive,inactive,inactive,inactive
COc1ccc2nc(-c3ccccc3)cc(NN=Cc3ccncc3)c2c1,27%,14,-2,99% (active),inactive,inactive,inactive,inactive
CCc1ccc(C2CCN(CCCCNC(=O)c3ccc(NC(=O)c4ccc(Cl)cc4)cc3)CC2)c(OCC(=O)OC)c1,12%,32,6,95% (active),inactive,inactive,inactive,inactive
CN(C)CCOc1ccc(-c2cc(-c3ccc(Cl)c(O)c3)c(-c3ccncc3)o2)cc1,99% (active),39,2,102% (active),inactive,inactive,inactive,inactive
Cc1[nH]c(C)c(-c2ccc(CCc3ccc(F)cc3F)cc2)c(=O)c1Cl,97% (active),5,-4,98% (active),inactive,inactive,inactive,inactive
CCCCCCNC(=O)C1Cc2c([nH]c3ccc(Br)cc23)C2(CCN(CCc3ccccc3)CC2)N1 (stereo not drawn),94% (active),36,0,100% (active),inactive,inactive,inactive,inactive
O=C(/C=C/c1ccc(Cl)c(Cl)c1)NCCCCCN1CCC(NC(=O)NCCc2ccccc2)CC1,7%,23,2,100% (active),inactive,inactive,inactive,inactive
O=C(Nc1ccc(N2CCN(Cc3c[nH]c4cc(F)ccc34)CC2)cc1)c1ccccc1-c1ccc(C(F)(F)F)cc1,7%,20,9,85% (active),inactive,inactive,inactive,inactive
